Several values for one entry are separate records, joined by “and”; a condition that tells them apart may be missing. Equal values may be shown once. Values without a mark were called inactive. How the calls were made is not given here.
test system: Aerobactin synthetase IucA (Klebsiella pneumoniae hvKP1); assay: Biochemical IucA enzyme inhibition primary screen of the Spectrum library (AID 1346200); settings: malachite green pyrophosphate, A620, at 8 µM, active compounds read low;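 further: 100% = wells without compound and 0% = wells lacking enzyme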

SMILES	activity remaining
CN1CCN(CCCN2c3ccccc3Sc3ccc(C(F)(F)F)cc32)CC1	122%
CC(N=C(NC#N)Nc1ccncc1)C(C)(C)C (stereo not given)	105%
CN(C)CCOC(=O)COc1ccc(Cl)cc1	124%
NC(=O)c1ncn([C@@H]2O[C@H](CO)[C@@H](O)[C@H]2O)n1	120%
CN1C(C(=O)Nc2ccccn2)=C(O)c2ccccc2S1(=O)=O	115%
Cc1ccc(N(CC2=NCCN2)c2cccc(O)c2)cc1	117%
CC(CN(C)C)CN1c2ccccc2CCc2ccccc21 (stereo not given)	105%
NC(N)=NC(=O)c1nc(Cl)c(N)nc1N	118%
O=C(O)C1=CCCNC1	98.7%
O=C(O)CCCCCCCC(=O)O	120%
O=C(O)c1cc(=O)c2c(Cl)cc(Cl)cc2[nH]1	103%
NCCCCC(=O)O	107%
N=C(N)c1ccc(OCCCCCOc2ccc(C(=N)N)cc2)cc1	98.2%
CC(C(=O)O)c1cccc(C(=O)c2ccccc2)c1 (stereo not given)	106%
CNC[C@H](O)c1cccc(O)c1	103%
O=c1[nH]cnc2[nH]ncc12	99.3%
CN(C)C(=O)C(CCN1CCC(O)(c2ccc(Cl)cc2)CC1)(c1ccccc1)c1ccccc1	113%
CC(C)NCC(O)COc1cccc2[nH]ccc12 (stereo not given)	103%
Cc1cc(C(C)(C)C)c(O)c(C)c1CC1=NCCN1	114%
CSc1ccc2c(c1)N(CCC1CCCCN1C)c1ccccc1S2 (stereo not given)	116%

SMILES	activity remaining
CC(C)(C)NCC(O)c1ccc(O)c(CO)c1 (stereo not given)	110%
CC(=O)OCC1=C(C(=O)O)N2C(=O)[C@@H](NC(=O)Cc3cccs3)[C@H]2SC1	109%
NC(=O)N1c2ccccc2C=Cc2ccccc21	114%
O=C(O)CCc1nc(-c2ccccc2)c(-c2ccccc2)o1	111%
Cc1cnc(NC(=O)C2=C(O)c3ccccc3S(=O)(=O)N2C)s1	118%
NCCc1ccc(O)c(O)c1	103% and 107%
CCn1cc(C(=O)O)c(=O)c2cc3c(cc21)OCO3	109%
Nc1ccc(S(=O)(=O)Nc2ccnn2-c2ccccc2)cc1	117%
Clc1ccc(C(c2ccccc2Cl)C(Cl)Cl)cc1 (stereo not given)	92.7%
CC(=O)Oc1ccccc1C(=O)O	109%
CN(C)CCCC1(c2ccc(F)cc2)OCc2cc(C#N)ccc21 (stereo not given)	102%
CCN(CC)CCNC(=O)c1cc(S(C)(=O)=O)ccc1OC	120%
C[N+](C)(C)CCCCCC[N+](C)(C)C	122%
Nc1ncnc2c1ncn2[C@@H]1O[C@H](CO)[C@@H](O)[C@H]1O	113%
O=C(c1ccccc1)c1ccc2n1CCC2C(=O)O (stereo not given)	128%
Cc1cn[nH]c1	102%
CCC1(c2ccccc2)C(=O)NCNC1=O	125%
NS(=O)(=O)c1cc2c(cc1Cl)NC=NS2(=O)=O	113%
CN(C)c1ccc(O)c2c1C[C@H]1C[C@H]3[C@H](N(C)C)C(=O)C(C(N)=O)=C(O)[C@@]3(O)C(=O)C1=C2O	105%
CCn1cc(C(=O)O)c(=O)c2cc(F)c(N3CCNC(C)C3)c(F)c21 (stereo not given)	104%

test system: Aerobactin synthetase IucA (Klebsiella pneumoniae, hypervirulent); assay: IucA enzyme inhibition, biochemical, LOPAC library, absorbance readout (AID 1346212); settings: IucA enzyme assay, absorbance (OD) readout; active compounds read low;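 tested at 8 µM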;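 further: 100% = no compound wells and 0% = no enzyme wells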

SMILES	remaining activity
CN1CCN(CCCN2c3ccccc3Sc3ccc(C(F)(F)F)cc32)CC1	93.4%
CC(N=C(NC#N)Nc1ccncc1)C(C)(C)C (stereo not given)	92.7%
CN(C)CCOC(=O)COc1ccc(Cl)cc1	112%
NC(=O)c1ncn([C@@H]2O[C@H](CO)[C@@H](O)[C@H]2O)n1	96.8%
CN1C(C(=O)Nc2ccccn2)=C(O)c2ccccc2S1(=O)=O	109%
Cc1ccc(N(CC2=NCCN2)c2cccc(O)c2)cc1	92.9%
CC(CN(C)C)CN1c2ccccc2CCc2ccccc21 (stereo not given)	106%
NC(N)=NC(=O)c1nc(Cl)c(N)nc1N	105%
O=C(O)C1=CCCNC1	96.8%
O=C(O)CCCCCCCC(=O)O	93.4%
O=C(O)c1cc(=O)c2c(Cl)cc(Cl)cc2[nH]1	110%
NCCCCC(=O)O	104%
N=C(N)c1ccc(OCCCCCOc2ccc(C(=N)N)cc2)cc1	122%
CC(C(=O)O)c1cccc(C(=O)c2ccccc2)c1 (stereo not given)	120%
CNC[C@H](O)c1cccc(O)c1	112%
O=c1[nH]cnc2[nH]ncc12	110%
CN(C)C(=O)C(CCN1CCC(O)(c2ccc(Cl)cc2)CC1)(c1ccccc1)c1ccccc1	114%
CC(C)NCC(O)COc1cccc2[nH]ccc12 (stereo not given)	116%
Cc1cc(C(C)(C)C)c(O)c(C)c1CC1=NCCN1	117%
CSc1ccc2c(c1)N(CCC1CCCCN1C)c1ccccc1S2 (stereo not given)	91.4%

SMILES	remaining activity
CC(C)(C)NCC(O)c1ccc(O)c(CO)c1 (stereo not given)	121% and 104%
CC(=O)OCC1=C(C(=O)O)N2C(=O)[C@@H](NC(=O)Cc3cccs3)[C@H]2SC1	117%
NC(=O)N1c2ccccc2C=Cc2ccccc21	102%
O=C(O)CCc1nc(-c2ccccc2)c(-c2ccccc2)o1	116%
Cc1cnc(NC(=O)C2=C(O)c3ccccc3S(=O)(=O)N2C)s1	120%
NCCc1ccc(O)c(O)c1	104%
CCn1cc(C(=O)O)c(=O)c2cc3c(cc21)OCO3	95.5%
Nc1ccc(S(=O)(=O)Nc2ccnn2-c2ccccc2)cc1	99.3%
Clc1ccc(C(c2ccccc2Cl)C(Cl)Cl)cc1 (stereo not given)	111%
CC(=O)Oc1ccccc1C(=O)O	118%
CN(C)CCCC1(c2ccc(F)cc2)OCc2cc(C#N)ccc21 (stereo not given)	124%
CCN(CC)CCNC(=O)c1cc(S(C)(=O)=O)ccc1OC	104%
C[N+](C)(C)CCCCCC[N+](C)(C)C	99.1% and 87%
Nc1ncnc2c1ncn2[C@@H]1O[C@H](CO)[C@@H](O)[C@H]1O	110%
O=C(c1ccccc1)c1ccc2n1CCC2C(=O)O (stereo not given)	120%
Cc1cn[nH]c1	121%
CCC1(c2ccccc2)C(=O)NCNC1=O	75.1%
NS(=O)(=O)c1cc2c(cc1Cl)NC=NS2(=O)=O	123%
CN(C)c1ccc(O)c2c1C[C@H]1C[C@H]3[C@H](N(C)C)C(=O)C(C(N)=O)=C(O)[C@@]3(O)C(=O)C1=C2O	110%
CCn1cc(C(=O)O)c(=O)c2cc(F)c(N3CCNC(C)C3)c(F)c21 (stereo not given)	118%

From PubChem BioAssay
